Only some compounds are listed: those with a hit (about 2.3% of all), similar ones and a draw of the others.
Pf_Dd2_inh – P. falciparum Dd2 growth inhibitors, primary screen, SYBR Green fluorescence, single dose replicates; 72 h; hits give low values; activity change, % at 10 µM; actives 2.3% (n = 94,000); in the data active = activity change below about -80%
C_diff_growth – C. difficile growth inhibitors, primary screen, HTS | Clostridium difficile clinical isolate growth, OD600, 24 h; hits give low values | growth activity, negative = inhibition, % at 16 µg/mL (by protocol) | actives 0.25% (n = 86,000);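 active = mean growth activity at or below -80% and every replicate also at or below -80%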;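 also: 0% = DMSO wells and -100% = levofloxacin 16 µg/mL wells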
The depositor's hits bear a star; · = no result given.

SMILES Pf_Dd2_inh C_diff_growth
COc1ccccc1CN1CC[C@@H]2[C@H](CO)Nc3ccc(-c4cccc(F)c4)cc3[C@@H]21 -64 -3
C[C@@H]1CN([C@H](C)CO)S(=O)(=O)c2ccc(C#CC3CC3)cc2O[C@H]1CN(C)C(=O)C1CCC1 -44 -6
C[C@@H]1CN([C@H](C)CO)C(=O)c2cc(NC(=O)NC3CCCCC3)ccc2O[C@@H](C)CCCCO[C@@H]1CN(C)S(=O)(=O)c1ccc(F)cc1 -84* 19
Cc1noc(C)c1S(=O)(=O)Nc1ccc2c(c1)C(=O)N([C@@H](C)CO)C[C@@H](C)[C@H](CN(C)C(=O)Nc1ccc(C(F)(F)F)cc1)OCCCC[C@H](C)O2 -32 -2
C[C@H]1CCCCO[C@H](CN(C)C(=O)Nc2ccc(C(F)(F)F)cc2)[C@@H](C)CN([C@@H](C)CO)C(=O)c2cc(NS(=O)(=O)c3ccc(Cl)cc3)ccc2O1 -83* 5
Cc1ccc(S(=O)(=O)NCC[C@@H]2CC[C@@H](NC(=O)c3cnccn3)[C@@H](CO)O2)cc1 -1 ·
Cc1ccc(S(=O)(=O)N(C)C[C@@H]2OCCCC[C@@H](C)Oc3ccc(NC(=O)Nc4ccc(F)cc4)cc3C(=O)N([C@H](C)CO)C[C@H]2C)cc1 -79 ·
Cc1ccc(S(=O)(=O)N(C)C[C@@H]2OCCCC[C@@H](C)Oc3ccc(NC(=O)C4CCCCC4)cc3C(=O)N([C@@H](C)CO)C[C@H]2C)cc1 -62 ·
C[C@H]1CN([C@@H](C)CO)C(=O)c2c(c3ccccc3n2C)-c2ccccc2CO[C@H]1CN(C)S(=O)(=O)c1ccc(F)cc1 -87* ·
O=C(C[C@@H]1C[C@@H]2c3cc(NC(=O)Nc4ccccc4)ccc3O[C@@H]2[C@H](CO)O1)NCc1ccccc1 -46 -14
CCC(=O)N1CC2(CCN(Cc3ccc(Cl)cc3)CC2)c2c(n(C)c3cc(OC)ccc23)[C@H]1CO -83* -2
C[C@@H]1CN([C@@H](C)CO)C(=O)Cc2cc(NC(=O)CCCCCC(=O)Nc3ccccc3N)ccc2O[C@H]1CN(C)Cc1ccc2c(c1)OCO2 -41 -7
C[C@@H]1CCCCO[C@@H](CN(C)Cc2ccc3c(c2)OCO3)[C@@H](C)CN([C@@H](C)CO)C(=O)c2cc(NC(=O)Nc3ccc(C(F)(F)F)cc3)ccc2O1 -56 -37
C[C@H](CO)N1C[C@H](C)[C@H](CN(C)CC2CCCCC2)Oc2ccc(NC(=O)Nc3ccc(C(F)(F)F)cc3)cc2C1=O -69 23
Cc1noc(C)c1S(=O)(=O)N(C)C[C@@H]1OCCCC[C@@H](C)Oc2ccc(NC(=O)Nc3ccccc3)cc2C(=O)N([C@H](C)CO)C[C@H]1C -83* 14
C[C@@H]1CCCCO[C@H](CN(C)Cc2ccccc2)[C@H](C)CN([C@@H](C)CO)C(=O)c2cc(NC(=O)c3ccccc3)ccc2O1 -47 -3
C[C@@H]1CN([C@H](C)CO)C(=O)Cc2cc(NS(=O)(=O)c3ccccc3)ccc2O[C@H]1CN(C)S(=O)(=O)c1cn(C)cn1 36 6
O=C(C[C@H]1C=C[C@H](NC(=O)CN2CCOCC2)[C@H](CO)O1)NCCc1ccncc1 15 -7
Cc1nc(N2[C@H](C#N)[C@H](c3ccccc3)[C@H]2CO)sc1C 26 -9
CC(=O)N1[C@H](CO)[C@@H]2c3ccccc3N(C(=O)c3ccccc3)C[C@@H]21 19 4
COc1ccc(C#Cc2ccc3c(c2)O[C@H](CN(C)C(=O)Nc2cccc(OC)c2)[C@@H](C)CN([C@@H](C)CO)S3(=O)=O)cc1 -85* ·
C[C@@H]1CN([C@H](C)CO)C(=O)c2cccc(NC(=O)CCCCCC(=O)Nc3ccccc3N)c2O[C@H]1CN(C)C(=O)Nc1ccc(C(F)(F)F)cc1 -88* 10
Cc1noc(C)c1S(=O)(=O)N(C)C[C@H]1OCCCC[C@@H](C)Oc2ccc(NC(=O)Nc3ccc(F)cc3)cc2C(=O)N([C@@H](C)CO)C[C@@H]1C -83* -10
C[C@@H]1CCCCO[C@@H](CN(C)S(=O)(=O)c2ccccc2)[C@H](C)CN([C@@H](C)CO)C(=O)c2cc(NC(=O)c3ccccc3)ccc2O1 -38 ·
COc1ccc(S(=O)(=O)N(C)C[C@H]2Oc3ccc(NS(C)(=O)=O)cc3C(=O)N([C@@H](C)CO)C[C@@H]2C)cc1 -8 2
SMILES Pf_Dd2_inh C_diff_growth
COc1ccc(S(=O)(=O)Nc2ccc3c(c2)C(=O)N([C@@H](C)CO)C[C@@H](C)[C@@H](CN(C)CC2CCCCC2)OCCCC[C@H](C)O3)cc1 -72 -5
C[C@H]1CN([C@@H](C)CO)S(=O)(=O)c2ccc(-c3ccc(C#N)cc3)cc2O[C@H]1CN(C)C · -4
C[C@H](CO)N1C[C@H](C)[C@H](CN(C)C(=O)c2ccc3c(c2)OCO3)Oc2cc(/C=C/c3ccccc3)ccc2S1(=O)=O -83* 1
C[C@@H]1CN([C@H](C)CO)C(=O)c2cccc(NS(=O)(=O)c3ccccc3)c2O[C@@H]1CN(C)Cc1ccc(C(=O)Nc2ccccc2N)cc1 -85* 7
COc1ccc2c3c([nH]c2c1)[C@H](CO)N(S(C)(=O)=O)CC31CCN(Cc2ccccc2)CC1 -60 7
Cc1ccc(S(=O)(=O)N(C)C[C@H]2OCCCC[C@H](C)Oc3ccc(NC(=O)Nc4ccc(F)cc4)cc3C(=O)N([C@@H](C)CO)C[C@H]2C)cc1 -82* ·
CC(C)CC#Cc1cnc2c(c1)C(=O)N([C@H](C)CO)C[C@@H](C)[C@H](CN(C)C(=O)Nc1cc(F)ccc1F)O2 -83* -7
C[C@H](CO)N1C[C@H](C)[C@@H](CN(C)C(=O)C2CCCCC2)OCCCC[C@H](C)Oc2ccc(NC(=O)Nc3ccc(F)cc3)cc2C1=O 1 -1
C[C@@H]1CCCCO[C@H](CN(C)S(=O)(=O)c2ccc(Cl)cc2)[C@H](C)CN([C@H](C)CO)C(=O)c2cc(NC(=O)C3CCCCC3)ccc2O1 -84* -1
CC(C)c1cn(CC[C@H]2CC[C@H](NC(=O)Nc3cc(Cl)cc(Cl)c3)[C@@H](CO)O2)nn1 3 ·
CCS(=O)(=O)Nc1ccc2c(c1)C(=O)N(C)C[C@H](OC)[C@@H](C)CN(C(=O)NC(C)C)[C@@H](C)CO2 23 ·
CO[C@@H]1CN(C)C(=O)c2cc(NC(=O)c3ccc(Oc4ccccc4)cc3)ccc2OC[C@H](C)NC[C@H]1C -76 -5
CCCNC(=O)C[C@@H]1CC[C@@H]2[C@@H](COc3ccc(NC(=O)NCCC)cc3C(=O)N2C)O1 9 3
COc1ccc(NC(=O)N2CCC3(CC2)CN(C(=O)C2CCC2)[C@H](CO)c2c3c3ccc(OC)cc3n2C)cc1 -90* -9
CC(C)NC(=O)N(C)C[C@@H]1Oc2c(NS(=O)(=O)c3cn(C)cn3)cccc2C(=O)N([C@H](C)CO)C[C@H]1C 24 -1
O=C(Nc1ccc(F)cc1)Nc1ccc2c(c1)[C@@H]1C[C@H](CC(=O)N3CCOCC3)O[C@H](CO)[C@@H]1O2 -1 1
COc1ccc2c3c([nH]c2c1)[C@@H](CO)N(C(C)=O)CC31CCN(Cc2cc(-c3ccccc3)on2)CC1 -67 -3
CCCN(C)C[C@@H]1OCCCC[C@H](C)Oc2ccc(NC(=O)c3ccccc3)cc2C(=O)N([C@H](C)CO)C[C@@H]1C · 0
COc1ccc(C(=O)N2C[C@H]3[C@@H](c4ccccc42)[C@H](CO)N3Cc2ccccc2Cl)cc1 -3 15
C[C@@H]1CN([C@@H](C)CO)C(=O)c2cccc(NS(=O)(=O)c3ccc(Cl)cc3)c2O[C@H]1CN(C)Cc1ccc(C(=O)Nc2ccccc2N)cc1 -79 2
C[C@H]1CN([C@@H](C)CO)C(=O)c2cccc(NC(=O)CCCCCC(=O)Nc3ccccc3N)c2O[C@@H]1CN(C)Cc1ccc(Cl)c(Cl)c1 -92* 2
